Source: the antibiotic and cytotoxicity screens of Wong et al. (2023)
About 3,300 (8.5%) of roughly 39,000 compounds were called active. This is one part of a sample in which actives are shown more often than they occur.

What follows are compounds tested on HepG2 (assay: cytotoxicity call (relative viability < 0.9)). Conditions: 10 µM.
With `C[C@H](CO)N1C[C@H](C)[C@H](CN(C)S(=O)(=O)c2ccc(F)cc2)Oc2ccc(NC(=O)C3CC3)cc2CC1=O` the cytotoxicity call was “inactive”. In the case of `CC(=O)N[C@@H]1CC[C@H](CCNC(=O)C2CC2)O[C@H]1CO`, the cytotoxicity call is reported as “inactive”. In the case of `C[C@H]1CN([C@@H](C)CO)C(=O)c2cc(NC(=O)CCC(F)(F)F)ccc2O[C@H]1CN(C)Cc1ccc(C(F)(F)F)cc1`, the cytotoxicity call is reported as “inactive”. `CO[C@@H]1CN(C)C(=O)c2ccc(NS(=O)(=O)c3ccccc3C)cc2OC[C@H](C)N(S(C)(=O)=O)C[C@H]1C` was tested, and the cytotoxicity call was “inactive”. With `CN(C)CCCNC(=O)C[C@@H]1CC[C@H]2[C@@H](COc3ccc(NC(=O)c4ccc5c(c4)OCO5)cc3C(=O)N2C)O1` the cytotoxicity call was “inactive”. `C[C@@H]1CN([C@H](C)CO)C(=O)CCCn2cc(nn2)CO[C@@H]1CN(C)C(=O)Nc1cccc(Oc2ccccn2)c1` was tested, and the cytotoxicity call was “inactive”. In the case of `Cc1noc(C)c1S(=O)(=O)Nc1cccc2c1O[C@H](CN(C)S(=O)(=O)c1ccc(Cl)cc1)[C@H](C)CN([C@H](C)CO)C2=O`, the cytotoxicity call is reported as “inactive”. With `C[C@H]1CN([C@@H](C)CO)C(=O)c2cc(NC(=O)Cn3cnnn3)ccc2O[C@@H]1CN(C)S(=O)(=O)c1ccc(F)cc1` the cytotoxicity call was “inactive”. For `C[C@H](CO)N1C[C@H](C)[C@@H](CN(C)C(=O)c2ccncc2)Oc2ncc(C#CC3CCCCC3)cc2C1=O`, the cytotoxicity call was “inactive”. With `Nc1nc(=S)c2ncn([C@@H]3O[C@H](CO)[C@@H](O)[C@H]3O)c2[nH]1` the cytotoxicity call was “active”. For `C[C@@H]1CN([C@H](C)CO)C(=O)c2cc(NC(=O)Nc3ccc(C(F)(F)F)cc3)ccc2O[C@@H]1CN(C)S(=O)(=O)c1ccc(Cl)cc1`, the cytotoxicity call was “active”. For `C[C@@H]1CCCCO[C@H](CN(C)Cc2ccccc2)[C@@H](C)CN([C@H](C)CO)C(=O)c2cc(NC(=O)c3ccccc3)ccc2O1`, the cytotoxicity call was “inactive”. For `Cc1nc2[nH]c(C)c(CCC(=O)O)c(=O)n2n1`, the cytotoxicity call was “inactive”. With `COc1ccc(NC(=O)Nc2ccc3c(c2)C(=O)N([C@@H](C)CO)C[C@H](C)[C@@H](CN(C)Cc2ccc(Cl)c(Cl)c2)O3)cc1` the cytotoxicity call was “inactive”. In the case of `C[C@H]1CN([C@@H](C)CO)C(=O)Cc2cc(NS(=O)(=O)c3cn(C)cn3)ccc2O[C@H]1CN(C)C`, the cytotoxicity call is reported as “inactive”. For `CCS(=O)(=O)N1C[C@]2(CN(C2)S(=O)(=O)c2cn(cn2)C)c2c(n(c3cc(ccc23)OC)C)[C@@H]1CO`, the cytotoxicity call was “inactive”. In the case of `C[C@@H]1CN([C@H](C)CO)C(=O)c2cc(NC(=O)Nc3ccc(C(F)(F)F)cc3)ccc2O[C@@H]1CN(C)C(=O)Nc1ccc(F)cc1`, the cytotoxicity call is reported as “active”. For `COc1nc(=NC(=O)NS(=O)(=O)Nc2cccc3cccnc23)nc(OC)[nH]1`, the cytotoxicity call was “active”. `C[C@H](CO)N1C[C@H](C)[C@@H](CN(C)C(=O)Nc2ccc3c(c2)OCO3)OCCCC[C@H](C)Oc2ccc(NC(=O)NC3CCCCC3)cc2C1=O` was tested, and the cytotoxicity call was “inactive”. For `C[C@H](O)C#Cc1cnc2c(c1)C(=O)N([C@H](C)CO)C[C@H](C)[C@H](CN(C)C(=O)Nc1ccc(C(F)(F)F)cc1)O2`, the cytotoxicity call was “inactive”. With `COc1cccc(-c2cnc3c(c2)C(=O)N([C@H](C)CO)C[C@H](C)[C@H](CN(C)S(=O)(=O)c2ccccc2)O3)c1` the cytotoxicity call was “active”. With `CC(C)NC(=O)Nc1ccc2c(c1)C(=O)N([C@H](C)CO)C[C@H](C)[C@H](CN(C)Cc1ccccc1)OCCCC[C@H](C)O2` the cytotoxicity call was “inactive”. In the case of `CN1C(=O)c2cc(NC(=O)c3ccc(C(F)(F)F)cc3)ccc2OC[C@H]2O[C@H](CC(=O)NC3Cc4ccccc4C3)CC[C@@H]21`, the cytotoxicity call is reported as “inactive”. With `C[C@H](CO)N1C[C@H](C)[C@@H](CN(C)Cc2ccc(Oc3ccccc3)cc2)Oc2ccc(NS(=O)(=O)c3ccccc3)cc2CC1=O` the cytotoxicity call was “inactive”. In the case of `O=C(C[C@@H]1CC[C@H]2[C@@H](COC[C@@H](O)CN2S(=O)(=O)c2ccccc2)O1)N1CCc2ccccc2C1`, the cytotoxicity call is reported as “inactive”. `CN(C)C/C=C/C(=O)Nc1ccc(C(=O)Nc2cccc(Nc3ncc(Cl)c(-c4c[nH]c5ccccc45)n3)c2)cc1` was tested, and the cytotoxicity call was “active”. With `CO[C@H]1CN(C)C(=O)c2cc(NC(=O)C3CC3)ccc2OC[C@H](C)N(C(=O)Cc2ccccn2)C[C@H]1C` the cytotoxicity call was “inactive”. For `C[C@@H]1CCCCO[C@H](CN(C)S(=O)(=O)c2ccc(Cl)cc2)[C@@H](C)CN([C@@H](C)CO)C(=O)c2cc(NC(=O)c3ccncc3)ccc2O1`, the cytotoxicity call was “active”. For `COc1ccc(CN(C)C[C@H]2OCCCC[C@H](C)Oc3ccc(NC(=O)Nc4ccccc4)cc3C(=O)N([C@@H](C)CO)C[C@@H]2C)cc1`, the cytotoxicity call was “inactive”. With `C[C@@H]1CN([C@@H](C)CO)S(=O)(=O)c2ccc(-c3ccncc3)cc2O[C@H]1CN(C)Cc1ccc(Oc2ccccc2)cc1` the cytotoxicity call was “active”. For `C[C@H]1CN([C@@H](C)CO)C(=O)c2cc(NC(=O)CCCCCC(=O)Nc3ccccc3N)ccc2O[C@@H]1CN(C)C(=O)Nc1cccc2ccccc12`, the cytotoxicity call was “inactive”. For `C[C@@H]1CCCCO[C@@H](CN(C)C(=O)Nc2ccccc2)[C@H](C)CN([C@@H](C)CO)C(=O)c2cc(NS(=O)(=O)c3cccs3)ccc2O1`, the cytotoxicity call was “inactive”. With `CO[C@H]1CN(C)C(=O)c2ccc(NC(=O)NC(C)C)cc2OC[C@H](C)N(Cc2ccc(-c3ccccn3)cc2)C[C@@H]1C` the cytotoxicity call was “inactive”. For `C[C@H]1CCCCO[C@H](CN(C)Cc2ccc(C(F)(F)F)cc2)[C@@H](C)CN([C@@H](C)CO)C(=O)c2cc(NS(=O)(=O)c3ccccc3)ccc2O1`, the cytotoxicity call was “inactive”. In the case of `C[C@H]1CN([C@@H](C)CO)S(=O)(=O)c2ccc(-c3ccncc3)cc2O[C@H]1CN(C)S(=O)(=O)c1ccccc1F`, the cytotoxicity call is reported as “inactive”. With `Cc1ccccc1S(=O)(=O)N1C[C@H](O)COC[C@@H]2O[C@H](CC(=O)N3CCC(Cc4ccccc4)CC3)CC[C@H]21` the cytotoxicity call was “inactive”. In the case of `C[C@@H]1CN([C@H](C)CO)C(=O)c2cc(NS(=O)(=O)c3ccccc3)ccc2O[C@@H](C)CCCCO[C@@H]1CN(C)C(=O)C1CCCCC1`, the cytotoxicity call is reported as “inactive”. In the case of `CN(C)C(=O)C[C@@H]1CC[C@@H](NC(=O)C2CCOCC2)[C@@H](CO)O1`, the cytotoxicity call is reported as “inactive”. For `C[C@@H]1CN([C@@H](C)CO)S(=O)(=O)c2ccc(C#Cc3ccncc3)cc2O[C@H]1CN(C)S(=O)(=O)c1ccccc1`, the cytotoxicity call was “active”. For `C[C@@H]1CN([C@H](C)CO)C(=O)Cc2cc(NC(=O)Nc3ccc(F)cc3)ccc2O[C@H]1CN(C)C(=O)Nc1ccc(C(F)(F)F)cc1`, the cytotoxicity call was “inactive”. In the case of `CC(C)NC(=O)N(C)C[C@@H]1Oc2c(NC(=O)Nc3ccc4c(c3)OCO4)cccc2C(=O)N([C@@H](C)CO)C[C@H]1C`, the cytotoxicity call is reported as “active”. With `C[C@@H]1CCCCO[C@@H](CN(C)C(=O)c2ccccc2)[C@H](C)CN([C@H](C)CO)C(=O)c2cc(NS(=O)(=O)c3ccccc3)ccc2O1` the cytotoxicity call was “inactive”. For `CN(C)CC(=O)N1[C@@H](CO)[C@H](c2ccc(C3=CCCC3)cc2)C12CN(S(=O)(=O)Cc1ccccc1)C2`, the cytotoxicity call was “inactive”. For `COc1ccc2c3c([nH]c2c1)[C@@H](CO)N(C[C@]13CN(Cc2nccs2)C1)S(=O)(=O)c1ccc(cc1)C`, the cytotoxicity call was “inactive”. With `Cc1noc(C)c1S(=O)(=O)Nc1ccc2c(c1)C(=O)N([C@@H](C)CO)C[C@H](C)[C@@H](CN(C)Cc1ccc(C(=O)Nc3ccccc3N)cc1)OCCCC[C@@H](C)O2` the cytotoxicity call was “inactive”. `Cc1ccc(S(=O)(=O)Nc2ccc3c(c2)C(=O)N([C@@H](C)CO)C[C@@H](C)[C@H](CN(C)Cc2ccc(Oc4ccccc4)cc2)O3)cc1` was tested, and the cytotoxicity call was “inactive”. For `C[C@H](CO)N1C[C@H](C)[C@H](CN(C)Cc2ccc3c(c2)OCO3)OCCCC[C@H](C)Oc2ccc(NS(=O)(=O)c3ccc(Cl)cc3)cc2C1=O`, the cytotoxicity call was “inactive”. In the case of `CC(=O)N[C@H]1[C@H](O/N=[N+](\[O-])N2CCCC2)O[C@H](CO)[C@@H](O)[C@@H]1O`, the cytotoxicity call is reported as “inactive”. With `COc1ccccc1N1CCN(CC(O)COc2cccc3ccccc23)CC1` (stereo not drawn) the cytotoxicity call was “active”. With `Cc1noc(C)c1NC(=O)Nc1ccc2c(c1)C(=O)N([C@H](C)CO)C[C@H](C)[C@@H](CN(C)Cc1ccc(-c3ccccc3)cc1)O2` the cytotoxicity call was “inactive”. With `CO[C@@H]1CN(C)C(=O)c2cc(NC(=O)NC(C)C)ccc2OC[C@@H](C)N(Cc2ccc(-c3ccccn3)cc2)C[C@H]1C` the cytotoxicity call was “inactive”. In the case of `C[C@@H]1CN([C@@H](C)CO)S(=O)(=O)c2ccc(-c3ccc(C(=O)N(C)C)cc3)cc2O[C@H]1CN(C)C(=O)C1CC1`, the cytotoxicity call is reported as “inactive”. In the case of `C[C@H](CO)N1C[C@H](C)[C@@H](CN(C)C(=O)C2CCOCC2)Oc2cc(-c3ccc(C(=O)N(C)C)cc3)ccc2S1(=O)=O`, the cytotoxicity call is reported as “inactive”. `CN1C(=O)c2cc(NC(=O)c3cscn3)ccc2OC[C@H]2O[C@H](CC(=O)N3CCOCC3)CC[C@@H]21` was tested, and the cytotoxicity call was “inactive”. In the case of `COc1c(OC)c2occc2c2oc(=O)ccc12`, the cytotoxicity call is reported as “inactive”. In the case of `COc1ccc([C@@H]([C@H](Cc2ccccc2)OC(C)=O)N2C[C@H](CC(=O)N(C)C)[C@@H]3[C@H]([C@@H]2Cc2ccccc2)N(C)O[C@H]3c2ccccc2)cc1`, the cytotoxicity call is reported as “inactive”. In the case of `C[C@@H]1CN([C@H](C)CO)C(=O)c2cc(NC(=O)c3ccccc3)ccc2O[C@@H](C)CCCCO[C@H]1CN(C)S(=O)(=O)c1cccs1`, the cytotoxicity call is reported as “active”. `COc1ccc(S(=O)(=O)Nc2ccc3c(c2)C(=O)N([C@@H](C)CO)C[C@@H](C)[C@H](CN(C)Cc2ccc(Cl)c(Cl)c2)OCCCC[C@@H](C)O3)cc1` was tested, and the cytotoxicity call was “active”. For `CO[C@@H]1CN(C)C(=O)c2cc(NC(=O)Nc3ccccc3F)ccc2OC[C@H](C)N(Cc2ccccc2C(=O)O)C[C@H]1C`, the cytotoxicity call was “inactive”. With `N=C(N)NCCCCNC(=N)N.O=S(=O)(O)O` the cytotoxicity call was “inactive”. For `O=C(O)CCCN=C1NC(=O)CC(=O)N1`, the cytotoxicity call was “inactive”. For `C[C@@H]1CCCCO[C@H](CN(C)Cc2ccc3c(c2)OCO3)[C@H](C)CN([C@@H](C)CO)C(=O)c2cc(NC(=O)Nc3ccc(C(F)(F)F)cc3)ccc2O1`, the cytotoxicity call was “active”. With `C[C@H](CO)N1C[C@H](C)[C@H](CN(C)S(=O)(=O)c2ccc(F)cc2)OCCCC[C@H](C)Oc2ccc(NS(=O)(=O)c3cn(C)cn3)cc2C1=O` the cytotoxicity call was “inactive”.
